Records with an inconclusive call do not appear. The source made the active and inactive calls. The call rests on the fitted dose curve; in most records, active means well fitted curve in the direction sought with a large enough effect; inconclusive means small, poorly fitted or top-dose-only effect, or another doubt; inactive means no such curve, though single readings can be large; an effect the other way counts as inactive or inconclusive.
Experiments:
[1] = test system: CRL-7250; assay: Cytotoxic Profiling of Annotated Libraries Using Quantitative High-Throughput Screening (AID 1296008); details: Five cell lines viability, CellTiter-Glo ATP luminescence, 48-72 h; max response: active compounds read low; further: nearly all actives have a fitted effect of over 60% in size; on max response: on the % scale 0 is the no-effect control and ±100 the full control effect
Outline: (§1)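 Cytotoxicity was measured as CellTiter-Glo ATP luminescence, read after 10 min at room temperature. Compound treatment of the cells lasted 48 or 72 hr at 37 degrees Celsius in a qHTS format.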

[2] = test system: HaCat; assay: as above; details: Five cell lines viability, CellTiter-Glo ATP luminescence, 48-72 h; max response: active compounds read low
Outline: as §1

[3] = test system: KB-3-1; assay: as above; details: Five cell lines viability, CellTiter-Glo ATP luminescence, 48-72 h; max response: active compounds read low
Outline: as §1

[4] = test system: NIH3T3; assay: as above; details: Five cell lines viability, CellTiter-Glo ATP luminescence, 48-72 h; max response: active compounds read low
Outline: as §1

[5] = test system: NIH3T3; assay: qHTS assay to identify novel small-molecules to repurpose for Merkel cell carcinoma treatment (AID 1296009); details: MCC and control cell lines, CellTiter-Glo viability, 72 h; series mostly up to 44.8 µM; further: nearly all actives have a fitted effect of over 60% in size
Outline: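 Cell viability measured by CellTiter-Glo following 72 hr compound treatment at 37 degree celsius, with NPC and MIPE libraries tested in 8- and 11-point concentration series.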

[6] = test system: C33A; assay: Primary qHTS to identify gynecologic anti-cancer compounds using libraries of approved drugs and bioactive compounds (AID 1345084); details: Gynecologic cancer cell panel viability, ATPlite luminescence, 48 h; series mostly up to 57.5 µM; further: on the % scale 0 is the no-effect control and ±100 the full control effect; nearly all actives have a fitted effect of over 55% in size
Outline: (§2)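 48 h compound exposure at 37 C, 5% CO2; five-point qHTS. ATPlite luminescence readout of cell ATP.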

[7] = test system: CAOV3; assay: as above; details: Gynecologic cancer cell panel viability, ATPlite luminescence, 48 h; series mostly up to 57.5 µM
Outline: as §2

[8] = test system: CASKI; assay: as above; details: Gynecologic cancer cell panel viability, ATPlite luminescence, 48 h; series mostly up to 57.5 µM
Outline: as §2

[9] = test system: Es-2; assay: as above; details: Gynecologic cancer cell panel viability, ATPlite luminescence, 48 h; series mostly up to 57.5 µM
Outline: as §2

[10] = test system: HeLa; assay: as above; details: Gynecologic cancer cell panel viability, ATPlite luminescence, 48 h; series mostly up to 57.5 µM
Outline: as §2

[11] = test system: Hek293T; assay: as above; details: Gynecologic cancer cell panel viability, ATPlite luminescence, 48 h, control line for the selectivity index; series mostly up to 57.5 µM
Outline: as §2

[12] = test system: JEG-3; assay: as above; details: Gynecologic cancer cell panel viability, ATPlite luminescence, 48 h; series mostly up to 57.5 µM
Outline: as §2

[13] = test system: OV90; assay: as above; details: Gynecologic cancer cell panel viability, ATPlite luminescence, 48 h; series mostly up to 57.5 µM
Outline: as §2

[14] = test system: PA-1; assay: as above; details: Gynecologic cancer cell panel viability, ATPlite luminescence, 48 h; series mostly up to 57.5 µM
Outline: as §2

[15] = test system: SKOV3; assay: as above; details: Gynecologic cancer cell panel viability, ATPlite luminescence, 48 h; series mostly up to 57.5 µM
Outline: as §2

N#Cc1cc(C2=Nc3ccc(Br)cc3NC(=O)C2)ccn1
inactive: max response [1] -3.76% | max response [2] 4.97% | max response [3] 4.39% | outcome [4] | Potency [5] | Potency [6] | Potency [7] | Potency [8] | Potency [9] | Potency [10] | Potency [11] | Potency [12] | Potency [13] | Potency [14]

C=C(COC(=O)C(O)C(O)CN)C12OC1C1(C)C(=CC2=O)C(O)C(O)CC1C (configuration not stated)
inactive: max response [1] -7.2% | max response [2] 0.561% | outcome [3] | outcome [4] | Potency [5] | Potency [6] | Potency [7] | Potency [8] | Potency [9] | Potency [10] | Potency [11] | Potency [12] | Potency [13] | Potency [14] | Potency [15]

O=c1[nH]cnc2c([C@@H]3N[C@H](CO)[C@@H](O)[C@H]3O)c[nH]c12
inactive: max response [1] -8.88% | max response [2] -34.4% | max response [3] 7.13% | outcome [4] | Potency [5] | Potency [6] | Potency [7] | Potency [8] | Potency [9] | Potency [10] | Potency [11] | Potency [12] | Potency [13] | Potency [14] | Potency [15]

O=C(/C=C/c1ccccc1O)O[C@@H]1O[C@H](CO)[C@@H](O)[C@H](O)[C@H]1O
inactive: max response [1] 2.59% | max response [2] -3.03% | outcome [3] | outcome [4] | Potency [5] | Potency [6] | Potency [7] | Potency [8] | Potency [9] | Potency [10] | Potency [11] | Potency [12] | Potency [13] | Potency [14] | Potency [15]

CCCc1cc(C)n(C)c(=O)c1CN(C)C(=O)c1cc(-c2ccc(N3CCN(C(C)C)CC3)nc2)cc2c1cnn2C(C)C
inactive: max response [1] -1.11% | max response [2] 1.32% | max response [3] 4.77% | outcome [4] | Potency [5] | Potency [8] | Potency [9] | Potency [11] | Potency [12] | Potency [13] | Potency [14] | Potency [15]

Cn1cc(C2=C(c3coc4ccccc34)C(=O)NC2=O)c2cc(Br)ccc21
inactive: max response [1] 2.54% | max response [2] 3.32% | outcome [3] | outcome [4] | Potency [5] | Potency [6] | Potency [7] | Potency [8] | Potency [9] | Potency [10] | Potency [11] | Potency [13] | Potency [14] | Potency [15]

CN1CCc2cc3c(cc2C(=O)Cc2cc4c(cc2C1)OCO4)OCO3
inactive: outcome [1] | max response [2] -8.11% | outcome [3] | outcome [4] | Potency [5] | Potency [6] | Potency [7] | Potency [8] | Potency [9] | Potency [10] | Potency [11] | Potency [12] | Potency [13] | Potency [14] | Potency [15]

CC[C@@H]1C[C@]1(NC(=O)[C@@H]1C[C@@H]2CN1C(=O)[C@H](C(C)(C)C)NC(=O)OCC(C)(C)CCCCc1cccc3c1CN(C3)C(=O)O2)C(=O)NS(=O)(=O)C1CC1
inactive: max response [1] -9.24% | max response [2] -6.71% | max response [3] -19.5% | outcome [4] | Potency [5] | Potency [6] | Potency [7] | Potency [8] | Potency [9] | Potency [10] | Potency [11] | Potency [13] | Potency [14] | Potency [15]

CCCCc1ccc(NS(=O)(=O)c2ccc(F)cc2)cc1
inactive: outcome [1] | max response [2] -1.98% | max response [3] 4.06% | outcome [4] | Potency [5] | Potency [6] | Potency [7] | Potency [8] | Potency [9] | Potency [10] | Potency [11] | Potency [12] | Potency [13] | Potency [14] | Potency [15]

COc1cc(C(C)=O)c(OC)c2c1OC(C)(C)C=C2
inactive: outcome [1] | max response [2] -6.75% | outcome [3] | outcome [4] | Potency [5] | Potency [6] | Potency [7] | Potency [8] | Potency [9] | Potency [10] | Potency [11] | Potency [12] | Potency [13] | Potency [14] | Potency [15]

C=C1CCN([C@H](C)[C@](O)(Cn2cncn2)c2ccc(F)cc2F)CC1
inactive: max response [1] -7.35% | max response [2] -11.9% | max response [3] -0.073% | outcome [4] | Potency [5] | Potency [6] | Potency [7] | Potency [8] | Potency [9] | Potency [10] | Potency [11] | Potency [12] | Potency [13] | Potency [14] | Potency [15]

COc1cc2c(cc1OCCCN1CCCC1)N=C(N)C21CCC1
inactive: max response [1] -5.27% | max response [2] 2.83% | max response [3] 0.253% | outcome [4] inactive; activator | Potency [5] | Potency [6] | Potency [7] | Potency [8] | Potency [9] | Potency [10] | Potency [11] | Potency [12] | Potency [13] | Potency [14] | Potency [15]

CC1(C)CCC(C)(C)c2cc(C#Cc3ccc(C(=O)O)cc3)ccc21
inactive: max response [1] -18.1% | max response [2] -1.18% | max response [3] -2.7% | outcome [4] | Potency [5] | Potency [6] | Potency [7] | Potency [9] | Potency [10] | Potency [11] | Potency [12] | Potency [13] | Potency [14]

CCCCOC(=O)NS(=O)(=O)c1sc(CC(C)C)cc1-c1ccc(Cn2ccnc2)cc1
inactive: max response [1] -0.539% | max response [2] -26.5% | max response [3] -13.1% | outcome [4] | Potency [5] | Potency [6] | Potency [7] | Potency [8] | Potency [9] | Potency [10] | Potency [11] | Potency [12] | Potency [13] | Potency [14] | Potency [15]

From PubChem BioAssay (NCATS)
